The list is not random: actives were taken first. Their share in the collection is about 17%.
ATXN viability = cell viability loss in ATXN counter-screen. Potency, µM (titrated, usually from 56.7 µM), hits mostly cytotoxic. actives 0.49% (n = 400,000). S2 cells (HEK-293 line with an ATXN2-luciferase reporter) viability, CellTiter-Fluor protease fluorescence, 24 h; further: nearly all actives have a fitted effect of over 40% in size
TDP1 cell noCPT = qHTS for Inhibitors of human tyrosyl-DNA phosphodiesterase 1 (TDP1): qHTS in cells in absence of CPT; DT40 Tdp1-/- hTDP1 cells, no CPT, ATP luminescence, 48 h; Potency, µM (top dose mostly 46.2 µM), for the others: at the highest dose activity change, negative = growth inhibition, hits mostly inhibitors; actives 15% (n = 420,000); AID 686978, 2013; further: on the % scale 0 is the no-effect control and ±100 the full control effect; nearly all actives have a fitted effect of over 55% in size
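No-CPT arm: Tdp1-/-;hTDP1 DT40 cells (400/well) plus compounds, incubated ≥48 hr at 37 °C. Readout CellTiter-Glo luminescence.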
ATXN2 expr inh = reduces ATXN2 reporter expression in HEK-293 cells; actives 0.72% (n = 360,000); Potency, µM (doses to about 57 µM), for inactives: top-dose activity change, negative = inhibition, hits mostly inhibitors; HEK-293 ATXN2-luciferase reporter, luminescence, 24 h; AID 1745845; further: on the % scale 0 is the no-effect control and ±100 the full control effect; nearly all actives have a fitted effect of over 55% in size
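qHTS (up to 57 uM final) was run with 24 h compound exposure of reporter cells at 37 °C. Each well was multiplexed: SteadyGlo luminescence measured ATXN2-luciferase expression after a fluorogenic Gly-Phe-AFC viability readout (25 uM final).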
TGFb SMAD3 inh = blocks TGF-b signaling; HepG2 CAGA-GFP TGF-b/SMAD3 reporter, GFP fluorescence, 18 h; TGF-beta stimulated, 500 pg/mL final; Potency, µM (top dose mostly 46.1 µM), for the others: at the highest dose activity, negative = inhibition, actives largely listed as inhibitors; actives 1.2% (n = 410,000); further: on the % scale 0 is the no-effect control and ±100 the full control effect; nearly all actives have a fitted effect of over 65% in size
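HEPG2 CAGA-GFP cells (1000/well, DMEM with 1% FBS) were pre-incubated 2 h at 37 degrees C, given compound by pin tool, then stimulated with TGF-beta at 500 pg/mL final for 18 h before per-cell GFP fluorescence imaging.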
TDP1 cell CPT = growth inhibition of DT40 Tdp1-/-;hTDP1 cells with camptothecin (screen for TDP1 inhibitors); chicken DT40 Tdp1-/-;hTDP1 cells + 20 nM CPT, ATP luminescence, 48 h; Potency, µM (top dose mostly 46.2 µM), without a hit: top-dose activity change, negative = growth inhibition, actives largely listed as inhibitors; actives 12% (n = 420,000); AID 686979; further: on the % scale 0 is the no-effect control and ±100 the full control effect; nearly all actives have a fitted effect of over 55% in size
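Chicken DT40 Tdp1-/- cells complemented with human TDP1, 400 cells/well, exposed to compounds plus 20 nM camptothecin for at least 48 h at 37 C; viability read as ATP content by CellTiter-Glo luminescence.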
HepG2 tox = kills HepG2 cells in TGF-b inhibitor counter-screen. Potency, µM (titrated, usually from 46.1 µM), for inactives: top-dose activity change, negative = cytotoxicity, actives largely listed as cytotoxic. HepG2 CAGA-GFP viability, ATP luminescence, 18 h. actives 0.76% (n = 410,000)
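CellTiter-Glo luminescence gave cytotoxicity after 18 hours at 37 degrees C. The cells were HepG2 CAGA-GFP in 1% FBS DMEM, stimulated with 500 pg/mL TGF-beta after compound addition. %Activity was normalised to no-cell wells (complete cell-killing) and DMSO (no toxicity), and curves were fitted and classified.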
* hit, by the source's call; i = inactive; ? = inconclusive; nt = no result given; [ ] = dose if it differs, or a comment. The call rests on the fitted dose curve; in most records, active means well fitted curve in the direction sought with a large enough effect; inconclusive means small, poorly fitted or top-dose-only effect, or another doubt; inactive means no such curve, though single readings can be large; an effect the other way counts as inactive or inconclusive. Potency means the concentration at half of the fitted maximal effect.

SMILES	ATXN viability	TDP1 cell noCPT	ATXN2 expr inh	TGFb SMAD3 inh	TDP1 cell CPT	HepG2 tox
COc1cc(OC)c(NC(=O)Nc2ccccc2OCc2cc(=O)n3cc(C)ccc3n2)cc1Cl	nt	9.2µM*	nt	2.8%	8.2µM*	4.7%
O=C(Cc1ccccc1)N[C@@H](Cc1ccccc1)c1nc2ccccc2[nH]1	i	23.1µM*	-1.9%	-30.0%	?	-21.1%
Fc1ccc2nc(Nc3nc4cc5c(cc4s3)OCCO5)sc2c1	i	?	88.4%	?	16.4µM*	-16.8%
Cc1cc(Nc2nc3ccccc3nc2Cl)n(-c2ccccc2)n1	i	16.4µM*	-9.4%	-11.4%	18.4µM*	-0.7%
FC(F)(F)c1cc(CN2CCC3(CCNCC3)CC2)cc(C(F)(F)F)c1	nt	4.61µM*	nt	nt	6.51µM*	nt
Cc1ccccc1C(O)c1ccncc1 (stereo not given)	i	-2.2%	-5.2%	-3.1%	-3.3%	17.8µM*
Cc1ccc2cc(CCNC(=O)c3ccc(S(=O)(=O)N4CCOCC4)cc3)c(=O)[nH]c2c1	i	-27.6%	3.0%	0.1%	?	14.7%
C[C@]12c3[nH]c4ccccc4c3CCN1C(=O)C(CC(=O)NCC13CC4CC(CC(C4)C1)C3)C[C@@H]2C(=O)N1CCCCC1 (stereo not given in full)	?	25.9µM*	?	?	20.6µM*	-45.4%
COc1ccccc1N(CC(=O)Nc1ccc2c(c1)OCO2)S(=O)(=O)c1ccc(C)cc1	i	8.2µM*	13.5%	?	23.1µM*	-17.6%
Nc1c(C(=O)NCc2ccc3c(c2)OCO3)c2nc3ccccc3nc2n1CCCN1CCOCC1	i	?	?	?	23.1µM*	11.2µM*
CCC(=O)N(C)/C=C1\Sc2ccccc2C1=O	i	-8.4%	25.4%	-13.7%	7.8%	-2.7%
COc1ccc(/C=N/NC(=O)CNC(=O)c2ccncc2)cc1	i	-10.5%	2.2%	1.7%	-2.1%	5.1%
COc1ccc(-c2coc3c(C(=O)NCc4ccco4)cccc23)c(C)c1	?	?	?	?	18.4µM*	-6.9%
COc1ccccc1NC(=O)Cn1nnc(-c2ccccc2NC(=O)c2cc3ccccc3oc2=O)n1	i	-8.2%	0.0%	?	-10.0%	6.7%
CC(C)(C)OC(=O)N1CCN(C(=O)c2[nH]cnc2C(=O)Nc2nccs2)CC1	i	-10.1%	8.4%	0.9%	0.9%	0.3%
CCN(CC)CCCN(C(=O)c1ccc(Br)cc1)c1nc(-c2ccc(OC)cc2)cs1	i	?	?	?	-103.7%	-62.0%
O=C(CN(Cc1ccco1)C(=O)c1ccc(Cl)cc1)Nc1c(Cl)cc(Cl)cc1Cl	i	-28.7%	-27.1%	5.7%	5.0%	0.1%
CC1=C(C(=O)N2CCCCCC2)CC(CC(=O)NCC2CCCCC2)C(=O)N1CCCN1CCCC1=O (stereo not given)	i	-22.6%	6.9%	nt	-9.2%	nt
Cc1cnc(SCc2ccccn2)nc1C1CCCN(Cc2ccsc2)C1 (stereo not given)	i	14.6µM*	nt	nt	14.6µM*	nt
CCOC(=O)C1CCCN(C(=O)Cn2c(=O)cc(C)c3c(C)nn(C)c32)C1 (stereo not given)	i	?	-19.3%	?	?	-12.1%
Fc1ccc(-c2nc3c4ccccc4ccn3c2Cc2cccc(Cl)c2)cc1	i	16.4µM*	33.4%	?	16.4µM*	-23.5%
COc1cc2c(cc1OC)CN(c1ccc(-c3ccccc3OC)nn1)CC2	?	23.1µM*	?	-18.1%	?	-21.0%
CCOC(=O)c1c(-c2ccc(OC)cc2)csc1/N=C/C1=C(O)CCCC1=O	i	-10.8%	-4.1%	56.5%	-14.8%	-94.2%
Cc1ccc(S(=O)(=O)CCC(=O)OCC(=O)Nc2sccc2C#N)cc1	i	-15.6%	nt	-0.7%	-14.7%	-13.5%
C=C(C)c1ccc(C(C)(C)NC(=O)NCc2ccco2)cc1	i	-18.6%	-14.3%	6.5%	-9.5%	-48.9%
SMILES	ATXN viability	TDP1 cell noCPT	ATXN2 expr inh	TGFb SMAD3 inh	TDP1 cell CPT	HepG2 tox
Cc1ccc2cccc(Oc3ncnc4sc(C)c(C)c34)c2n1	i	?	-23.4%[11.3 µM]	-21.4%	-21.8%	-21.4%
Cc1cc(C)cc(OCC(=O)Nc2ccc(Cl)c(-c3nc4ncccc4o3)c2)c1	i	?	?	?	18.4µM*	-21.6%
Clc1ccc(OCCCN2CCCCC2)c(Br)c1	i	?	6.2%	0.0%	?	-28.3%
N#C/C(=C1\SCC(c2ccccc2Cl)S1)n1ccnc1 (stereo not given)	i	23.7µM*	-3.8%	nt	?	nt
C/C(=N/NC(=O)c1ccc2c(c1)OCO2)c1ccc(Br)s1	?	-19.5%	nt	9.2%	-28.7%	-10.8%
Cc1ccc(C(=O)NNC(=S)Nc2cccc3ccccc23)s1	i	?	36.8%	?	-10.4%	-3.4%
O=C(Nc1ccc(OC(F)(F)F)cc1)C1CCCN(S(=O)(=O)c2cccnc2)C1 (stereo not given)	i	13µM*	-11.7%	0.5%	18.4µM*	-14.1%
CC(Oc1ccc(F)cc1)C(=O)Nc1ccccc1N1CCCCC1 (stereo not given)	i	16.4µM*	-21.1%	?	?	8.3%
O=C(NNC(=O)c1cc(-c2ccc(Cl)cc2)nc2ccccc12)c1csc(N2CCOCC2)n1	?	?	-18.8%	1.4%	5.6%	-4.8%
O=C(C=Cc1cccnc1)c1ccccc1	nt	5.8µM*	?	20µM*	5.8µM*	-37.2%
CCOC(=O)c1nnn(CC(=O)N2N=C(c3cccc4ccccc34)CC2c2ccccc2)c1C(=O)OCC (stereo not given)	i	20.6µM*	4.4%	-19.6%	?	-28.6%
CCC(=O)Nc1cccc(OCc2cc(=O)n3cc(C)ccc3n2)c1	nt	?	nt	6.5%	?	-1.5%
Cc1cnc(-n2ncc(C(=O)NCCCc3ccncc3)c2C)nc1-c1ccc(F)cc1	i	-12.6%	nt	nt	10.3%[9.04 µM]	nt
CC(C)c1nc(SCC(=O)Nc2ccc(N(C)C)cc2)c2ccccc2n1	?	?	-30.2%	-13.3%	23.1µM*	-21.2%
CN(/N=C/c1c[nH]c2ccccc12)c1cnn(-c2ccc(F)c(Cl)c2)c(=O)c1Cl	i	25.9µM*	0.2%	0.9%	25.9µM*	-11.4%

Source: PubChem BioAssay
